{"source": "ChEMBL document CHEMBL3988442", "about": "“University of Dundee, Small-Polar-MMV Screening Library” (2021)", "note": "Among all 48,000 compounds or so, about 13,000 (27%) showed an effect of 50% or more. Some of the results follow."}
{"tested_on": "Wolbachia pipientis", "assay": "Anti-Wolbachia Cell-Based Screen", "format": "functional", "design": "scale not given: in the data most compounds retested in dose-response had high values", "conditions": "5 µM", "units": {"Percent Effect": "%"}}
{"smiles": "O=C(CCCc1nc2ccccc2[nH]1)N1CCCC(n2cccn2)C1", "note": "(stereo not given)", "Percent Effect": -6.233}
{"smiles": "Cc1nn(CC(=O)N2CCN(c3cnccn3)CC2)c(C)c1Cl", "Percent Effect": 4.895}
{"smiles": "O=C1CCN(Cc2cnc3c(-c4ccccc4)cnn3c2)CCN1", "Percent Effect": 2.207}
{"smiles": "CN(C)CCOCc1nnc2n1CCN(Cc1ccc(F)cc1)CC2.O=C(O)C(F)(F)F.O=C(O)C(F)(F)F", "Percent Effect": 109.9}
{"smiles": "O=C(c1scc2c1OCCO2)N1CCC(Cc2cccc(CO)c2)C1", "note": "(stereo not given)", "Percent Effect": -12.67}
{"smiles": "CC(C)C(=O)N(C)Cc1nc(N2CCCC2)ncc1-c1ccncc1.Cl", "Percent Effect": 82.87}
{"smiles": "CC(C)C[C@H](NC(=O)CNC(=O)OC(C)(C)C)C(=O)OC(C)(C)C", "Percent Effect": 3.003}
{"smiles": "CCN(CC)CCc1nc2c([nH]1)CC(c1ccc(Cl)cc1)CNC2=O", "note": "(stereo not given)", "Percent Effect": -9.032}
{"smiles": "CC(=O)Nc1ccc2nc(-c3nccn3CC(C)(C)CO)ccc2c1", "Percent Effect": 3.908}
{"smiles": "Cc1cc(C)c(C(=O)NC(c2nnc3n2CCNCC3)C(C)C)c(C)c1", "note": "(stereo not given)", "Percent Effect": -5.156}
{"smiles": "Cc1nc(-c2ccccc2C)n(CC(=O)NC(C)C2CC2)n1", "note": "(stereo not given)", "Percent Effect": -5.719}
{"smiles": "COc1ccc(OC)c(CNc2nnc(C(C)(C)C)o2)c1", "Percent Effect": 112.6}
{"smiles": "O=C(COC1CCCC1)N1CCCC1c1noc(C2CC2)n1", "note": "(stereo not given)", "Percent Effect": -26.64}
{"smiles": "O=C1CCCN1CCN1CCC(c2ccn[nH]2)CC1", "Percent Effect": 6.838}
{"smiles": "Cc1nc(CN2CCC(C(=O)O)(n3ccc(-c4ccco4)n3)CC2)co1", "Percent Effect": 4.507}
{"smiles": "Cc1cnc(C(=O)N2CCCCC2c2[nH]ncc2S(C)(=O)=O)cn1", "note": "(stereo not given)", "Percent Effect": -8.056}
{"smiles": "Nc1cc(C(=O)N2C[C@H]3CC[C@@H]2CN(Cc2cccnc2)C3)ccn1", "Percent Effect": -14.93}
{"smiles": "Cn1cnc(S(=O)(=O)N2CCCC2)c1Cl", "Percent Effect": -6.345}
{"smiles": "COCCN(C)CCN1CC2(CCN(C3CCSC3)CC2)OC1=O", "note": "(stereo not given)", "Percent Effect": -12.17}
{"smiles": "CCN(CC1CCCO1)C(=O)Nc1cccc(N2CCOCC2)c1", "note": "(stereo not given)", "Percent Effect": -20.72}
{"smiles": "CC1CCCCN1c1nc2c(c(=O)[nH]1)CCN(Cc1ccccn1)C2", "note": "(stereo not given)", "Percent Effect": 67.76}
{"smiles": "Cc1ccnc(OC[C@]23COC[C@H]2CN(C(=O)c2cnccn2)C3)n1", "Percent Effect": 95.8}
{"smiles": "COc1cc(N2C[C@@H]3COC[C@]3(COc3ccccn3)C2)ncn1.O=C(O)C(F)(F)F.O=C(O)C(F)(F)F", "Percent Effect": 106}
{"smiles": "Cn1ccnc1CNC(=O)N1CCCC(Cc2nccn2C)C1", "note": "(stereo not given)", "Percent Effect": -2.047}
{"smiles": "CCn1ccnc1CN1CCCC1c1c(C)nn(C)c1OC", "note": "(stereo not given)", "Percent Effect": -25.16}
{"smiles": "COCCCN1CCCN(C(C)C(=O)Nc2cccc(I)c2)CC1", "note": "(stereo not given)", "Percent Effect": 23.62}
{"smiles": "CC(=O)N1Cc2nccn2CC(CNC(=O)c2cnccn2)C1", "note": "(stereo not given)", "Percent Effect": -28.44}
{"smiles": "O=C(Cc1cccc(F)c1)NCCNS(=O)(=O)C1CCCC1", "Percent Effect": 103.6}
{"smiles": "COCC(=O)N1CCC2(CCC2N(C)Cc2ccco2)CC1.O=C(O)C(F)(F)F", "note": "(stereo not given)", "Percent Effect": -4.207}
{"smiles": "CC(C)N1CCC(C(=O)N2CCc3c(nc(CC4CC4)[nH]c3=O)C2)CC1", "Percent Effect": -3.187}
{"smiles": "Cc1cccc(CN2CC[C@@H]3[C@@H](CO[C@H]3CNc3ncccn3)C2)n1.O=C(O)C(F)(F)F.O=C(O)C(F)(F)F.O=C(O)C(F)(F)F", "Percent Effect": 100.3}
{"smiles": "c1ccc(-c2nc(CNCCn3cccn3)cs2)cc1", "Percent Effect": 17.11}
{"smiles": "Cc1cccc(S(=O)(=O)NC(=O)c2ccc3c(c2)nnn3C)c1", "Percent Effect": -16.64}
{"smiles": "Cc1nc2[nH]cnc(NCCN3CCCC3)c-2n1", "Percent Effect": 101.2}
{"smiles": "O=C(O)C(F)(F)F.O=C(c1ccco1)N1CCO[C@@H]2CN(c3ccccn3)CC[C@@H]2C1", "Percent Effect": 6.986}
{"smiles": "CSC1(CNC(=O)N(C)Cc2ccc(C)s2)CCOCC1", "Percent Effect": -11.34}
{"smiles": "Cc1c[nH]c(CN(C)C(=O)C2CC(=O)N(Cc3ccncc3)C2)n1", "note": "(stereo not given)", "Percent Effect": -14.3}
{"smiles": "CCc1ccc2c(c1)C(CCNC(=O)Cc1cccc(F)c1)C(=O)N2", "note": "(stereo not given)", "Percent Effect": 1.678}
{"smiles": "CCO[C@H]1CC[C@H]2[C@H]1OCCN2C(=O)c1nn(C)c2ccccc12", "Percent Effect": 108.7}
{"smiles": "CC(Cn1cccn1)NCc1csc(-c2ccc3c(c2)OCO3)n1", "note": "(stereo not given)", "Percent Effect": -1.421}
{"smiles": "Cc1ccc(-c2ccnc(N[C@H]3COC[C@@H]3N3CCCCC3)n2)c(C)n1", "Percent Effect": 10.8}
{"smiles": "NS(=O)(=O)CCCC(=O)N1CCC2(CC1)c1ccccc1CC2O", "note": "(stereo not given)", "Percent Effect": -16.64}
{"smiles": "COCCN1C(=O)CC[C@@H]2[C@@H]1CCN2S(=O)(=O)C1CC1", "Percent Effect": 90.99}
{"smiles": "NC(=O)CSc1nccc(-c2ccc3c(c2)OCO3)n1", "Percent Effect": 94.21}
{"smiles": "CC(=O)NCCNC(=O)Nc1cccc(Cl)c1SC(F)F", "Percent Effect": -0.5749}
{"smiles": "CCOCC1CC2(CCN(C(=O)CC3=CCCCC3)CC2)CO1", "note": "(stereo not given)", "Percent Effect": -15.26}
{"smiles": "Cc1nc(N(C)CCCc2nccn2C)c2c(C)nn(C)c2n1", "Percent Effect": -2.28}
{"smiles": "Cc1nn(C)c(C)c1C1COCCN1C(=O)c1n[nH]c2ccccc12", "note": "(stereo not given)", "Percent Effect": 16.5}
{"smiles": "COCCOc1ccc(CNc2nc3ccccc3nc2N)cn1", "Percent Effect": 162.2}
{"smiles": "COC(C(=O)NCc1c(C)nc2cc(=O)[nH]n2c1C)c1ccccc1", "note": "(stereo not given)", "Percent Effect": -2.131}
{"smiles": "CC(C)(C)n1nc(C(=O)NC2CCN(CC(N)=O)CC2)cc1C1CC1", "Percent Effect": 128.2}
{"smiles": "O=C(NC1CCN(c2ccccc2OC(F)F)C1)c1c[nH]nn1", "note": "(stereo not given)", "Percent Effect": 107.7}
{"smiles": "CCCC(C)N(C)Cc1nnc(-c2ccc(Br)s2)o1", "note": "(stereo not given)", "Percent Effect": -85.49}
{"smiles": "CN(C)CC1CSCCCN1S(=O)(=O)Cc1cccc(F)c1", "note": "(stereo not given)", "Percent Effect": 24.8}
{"smiles": "COc1ccc2cc(CN(C)CCc3cn[nH]c3)c(=O)[nH]c2c1", "Percent Effect": -3.299}
{"smiles": "CCOC(C)c1noc(CN2CCN(Cc3cccc(F)c3)CC2)n1", "note": "(stereo not given)", "Percent Effect": -0.1841}
{"smiles": "CCCc1n[nH]c(C2CN(CCCS(C)(=O)=O)CCO2)n1", "note": "(stereo not given)", "Percent Effect": 8.162}
{"smiles": "Cc1[nH]n(-c2ccccc2)c2nnc(N)c1-2", "Percent Effect": -6.219}
{"smiles": "CCn1nnc2c1C(COC)CN(Cc1ccco1)C2", "note": "(stereo not given)", "Percent Effect": 114.9}
{"smiles": "Cc1nn(C)c(N2CCOCC2)c1CNCc1ccccc1CO", "Percent Effect": 115.8}
{"smiles": "CCc1nc(CN2CCCC(Nc3ncnc4ccsc34)C2)no1", "note": "(stereo not given)", "Percent Effect": 25.2}
{"smiles": "O=C(NCc1cc2n(n1)CCCNC2)C1(c2ccc(Cl)cc2)CCC1", "Percent Effect": 14.56}
{"smiles": "Cc1cnc(N2CCCC3(COCCN(c4ccc(C)nn4)C3)C2)nc1", "note": "(stereo not given)", "Percent Effect": 111.1}
{"smiles": "Cc1ccc(OC2(C(=O)O)CCN(C/C=C/c3ccco3)CC2)cc1", "Percent Effect": -1.713}
{"smiles": "CCCNC(=O)NCc1cccnc1OC", "Percent Effect": 1.177}
{"smiles": "CC1CCN(c2ncc3c(n2)CN(c2ccc4c(c2)OCO4)C3=O)CC1", "Percent Effect": -9.746}
{"smiles": "Cn1cc(S(=O)(=O)N2CCCC2Cn2ccnc2)cn1", "note": "(stereo not given)", "Percent Effect": -1.128}
{"smiles": "COC(C)(C)CC(C)NC(=O)Nc1ccccn1", "note": "(stereo not given)", "Percent Effect": 11.35}
{"smiles": "CC(C)c1noc(CN(Cc2ccccc2F)C2CC2)n1", "Percent Effect": 5.507}
{"smiles": "COc1cc2[nH]c(=O)c(CN3CCC[C@@H]3C(N)=O)cc2c(OC)c1OC", "Percent Effect": -9.081}
{"smiles": "CCOc1cccc(NS(=O)(=O)c2cc(C)c(C(=O)O)s2)c1", "Percent Effect": -3.705}
{"smiles": "CCOc1cccc(CN2CCCC(Nc3ccc(F)cc3)C2)c1O", "note": "(stereo not given)", "Percent Effect": -11.06}
{"smiles": "CS(=O)(=O)N1CCC2(CN(C(=O)c3cccnc3)C2)C1.O=C(O)C(F)(F)F", "Percent Effect": -8.829}
{"smiles": "O=C(NCCC(O)c1cccs1)c1ccco1", "note": "(stereo not given)", "Percent Effect": -4.816}
{"smiles": "CNC(=O)C1(C)CCCN1Cc1cnn(C)c1C", "note": "(stereo not given)", "Percent Effect": 106.7}
{"smiles": "CC1c2ccc(F)cc2CCN1C(=O)c1nc(=O)[nH][nH]1", "note": "(stereo not given)", "Percent Effect": 110}
{"smiles": "CN(C)S(=O)(=O)N1C[C@@H]2COC[C@]2(COc2ccccn2)C1.O=C(O)C(F)(F)F", "Percent Effect": 82.39}
{"smiles": "O=C(c1ccoc1)N1CCC(Nc2cccnn2)CC1", "Percent Effect": 90.61}
{"smiles": "CC(C)(C)C(=O)N1CCN(CCOc2cccc(C#N)c2)CC1", "Percent Effect": 23.12}
{"smiles": "Cc1cccc(O[C@H]2COCCN(Cc3sc(C)nc3C)C2)n1", "Percent Effect": 12.2}
{"smiles": "Cc1c(C(=O)NCCC(=O)N2CCOCC2)oc2c(C)cccc12", "Percent Effect": -0.1879}
{"smiles": "CC(C)N(C)S(=O)(=O)N1CCCC1CC(=O)c1cccs1", "note": "(stereo not given)", "Percent Effect": 9.795}
{"smiles": "CC(C)(O)CN1CCN(C(=O)C2CSc3ccccc3O2)CC1", "note": "(stereo not given)", "Percent Effect": -0.7844}
{"smiles": "Cl.Cl.OC(CN1CCN(Cc2cccc(F)c2)CC1)C1CC1", "note": "(stereo not given)", "Percent Effect": -1.915}
{"smiles": "Cc1cc(N2CCN(C(=O)c3cc(Cl)c[nH]3)CC2)nc(C)n1", "Percent Effect": -11.81}
{"smiles": "COc1ccc(N(C)C(=O)C2CN(C)CCO2)cc1F", "note": "(stereo not given)", "Percent Effect": 4.691}
{"smiles": "CSc1ncccc1C(=O)NCc1ccc(CS(=O)(=O)NC(C)C)cc1", "Percent Effect": 2.17}
{"smiles": "CCC1C=CCN1C(=O)c1cc(COc2ccccc2OC)[nH]n1", "note": "(stereo not given)", "Percent Effect": 105.4}
{"smiles": "Cc1[nH]ccc1C(=O)N(C)C1CC(=O)N(Cc2ccccc2)C1=O", "note": "(stereo not given)", "Percent Effect": -3.858}
{"smiles": "Cc1cccn2c(=O)cc(CN3CCCCC3Cn3cncn3)nc12", "note": "(stereo not given)", "Percent Effect": -0.6189}
